This is an account of results in article PMC5540273 (PLoS ONE, 2017).

pKd: −log10 of the molar value.

Broadly, the pKd is −log10 of the Kd, conventionally taken in molar units. A low value points to a high Kd.
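Note: kd values determined as follow-up on hits from a single-replicate KINOMEscan panel screen.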

The test system of this assay is T1, PIP5K2C.
T1 construct: gene PIP4K2C
As for `Nc1nccc(-c2c(-c3ccc(F)cc3)ncn2C2CCN(Cc3ccccc3)CC2)n1` [SB-219980], the pKd is 7.03.

Regarding `CS(=O)(=O)Cc1ccc(Nc2nccc(-c3c(-c4cccc(NC(=O)C5CCCCC5)c4)nn4ncccc34)n2)cc1` [GSK350559], the negative-log Kd (pKd) was 7.22. The pKd values of the last two molecules are within 0.2 log units of each other.

`CC(=O)c1c(C)c2cnc(Nc3ccn(C)n3)nc2n(C2CCCC2)c1=O` showed a pKd of 6.96. This pKd is 0.26 log units lower than that of the molecule before.
